Assay results as given in the supplement of paper PMC8728848.
About 410 targets per protein were measured; listed, in parts, are those with the strongest signals and a random draw of the rest.

How the values were obtained:
Assay in all cases: glycan array binding signal (z-score within array); higher = stronger binding
Conditions in all cases: glycan notation: IUPAC condensed, linker removed
Fuc(a1-2)Gal(b1-3)GalNAc = target: Fuc(a1-2)Gal(b1-3)GalNAc
Summary of the method: (§1)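 The binding signal is a Z-score computed within each array and averaged over linkers. Arrays of the same protein sequence at different concentrations or buffers were also averaged together. Data originate from 3228 arrays in the Consortium for Functional Glycomics database, kept only where the protein sequence was available.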

[1] = target: Fuc(a1-2)Gal(b1-3)GalNAc(b1-4)[Neu5Ac(a2-3)]Gal(b1-4)Glc
Summary of the method: as §1

[2] = target: Fuc(a1-2)Gal(b1-4)[Fuc(a1-3)]GlcNAc
Summary of the method: as §1

[3] = target: Fuc(a1-2)Gal(b1-4)[Fuc(a1-3)]GlcNAc(b1-3)Gal(b1-4)[Fuc(a1-3)]GlcNAc
Summary of the method: as §1

[4] = target: Fuc(a1-2)Gal(b1-4)[Fuc(a1-3)]GlcNAc(b1-3)Gal(b1-4)[Fuc(a1-3)]GlcNAc(b1-3)Gal(b1-4)[Fuc(a1-3)]GlcNAc
Summary of the method: as §1

Fuc(b1-3)GlcNAc = target: Fuc(b1-3)GlcNAc
Summary of the method: as §1

Gal(a1-3)Gal = target: Gal(a1-3)Gal
Summary of the method: as §1

Gal(b1-4)Glc6S = target: Gal(b1-4)Glc6S
Summary of the method: as §1

Gal3S(b1-4)GlcNAc6S = target: Gal3S(b1-4)GlcNAc6S
Summary of the method: as §1

Gal3S6S(b1-4)GlcNAc = target: Gal3S6S(b1-4)GlcNAc
Summary of the method: as §1

Gal3S6S(b1-4)GlcNAc6S = target: Gal3S6S(b1-4)GlcNAc6S
Summary of the method: as §1

Gal6S(b1-4)Glc6S = target: Gal6S(b1-4)Glc6S
Summary of the method: as §1

GalNAc(a1-3)GalNAc = target: GalNAc(a1-3)GalNAc
Summary of the method: as §1

GalNAc(b1-4)GlcNAc = target: GalNAc(b1-4)GlcNAc
Summary of the method: as §1

[5] = target: Neu5Ac(a2-3)Gal(b1-3)GlcNAc
Summary of the method: as §1

Neu5Ac(a2-3)GalNAc = target: Neu5Ac(a2-3)GalNAc
Summary of the method: as §1

[6] = target: Neu5Gc(a2-3)Gal(b1-4)[Fuc(a1-3)]GlcNAc
Summary of the method: as §1

Fuc(a1-4)GlcNAc = target: Fuc(a1-4)GlcNAc
Summary of the method: as §1

[7] = target: Gal(a1-3)[Gal(a1-4)]Gal(b1-4)GlcNAc
Summary of the method: as §1

[8] = target: Gal(b1-3)GalNAc(b1-3)Gal(a1-4)Gal(b1-4)Glc
Summary of the method: as §1

[9] = target: Gal(b1-4)GalNAc(b1-3)[Fuc(a1-2)]Gal(b1-4)GlcNAc
Summary of the method: as §1

[10] = target: Gal(b1-4)GlcNAc(b1-3)GalNAc
Summary of the method: as §1

[11] = target: Gal(b1-4)GlcNAc(b1-6)GalNAc
Summary of the method: as §1

GalNAc(b1-3)GalNAc = target: GalNAc(b1-3)GalNAc
Summary of the method: as §1

[12] = target: GlcNAc(b1-2)Gal(b1-3)GalNAc
Summary of the method: as §1

[13] = target: GlcNAc(b1-3)Gal(b1-3)GalNAc
Summary of the method: as §1

GlcNAc(b1-3)GalNAc = target: GlcNAc(b1-3)GalNAc
Summary of the method: as §1

[14] = target: GlcNAc(b1-6)Gal(b1-4)GlcNAc
Summary of the method: as §1

[15] = target: Man(a1-2)Man(a1-3)[Man(a1-6)]Man(a1-6)[Man(a1-2)Man(a1-3)]Man(b1-4)GlcNAc(b1-4)GlcNAc
Summary of the method: as §1

Man(b1-4)GlcNAc = target: Man(b1-4)GlcNAc
Summary of the method: as §1

[16] = target: Neu5Ac(a2-8)Neu5Ac(a2-8)Neu5Ac
Summary of the method: as §1

[17] = target: Fuc(a1-2)Gal(b1-3)GalNAc(b1-3)Gal(a1-4)Gal(b1-4)Glc
Summary of the method: as §1

[18] = target: Fuc(a1-2)Gal(b1-4)GlcNAc(b1-3)Gal(b1-4)GlcNAc
Summary of the method: as §1

Gal(a1-4)Gal(b1-4)Gal = target: Gal(a1-4)Gal(b1-4)Gal
Summary of the method: as §1

Gal(a1-4)Gal(b1-4)GalNAc = target: Gal(a1-4)Gal(b1-4)GalNAc
Summary of the method: as §1

[19] = target: Gal(b1-3)GalNAc(b1-3)Gal(b1-4)Glc
Summary of the method: as §1

Gal6S(b1-4)Glc = target: Gal6S(b1-4)Glc
Summary of the method: as §1

[20] = target: Man(a1-2)Man(a1-2)Man(a1-3)[Man(a1-2)Man(a1-6)[Man(a1-3)]Man(a1-6)]Man(b1-4)GlcNAc(b1-4)GlcNAc
Summary of the method: as §1

Man(a1-3)[Man(a1-6)]Man = target: Man(a1-3)[Man(a1-6)]Man
Summary of the method: as §1

[21] = target: Neu5Ac(a2-3)Gal(b1-3)GalNAc6S
Summary of the method: as §1

[22] = target: Neu5Ac(a2-3)Gal(b1-4)GlcNAc(b1-3)Gal(b1-4)[Fuc(a1-3)]GlcNAc
Summary of the method: as §1

[23] = target: Neu5Gc(a2-6)Gal(b1-4)GlcNAc
Summary of the method: as §1

B1: MIG/CXCL9 (Homo sapiens) (protein)
chain: TPVVRKGRCSCISTNQGTIHLQSLKDLKQFAPSPSCEKIEIIIATLKNGVQTCLNPDSADVKELIKKTEKQVSQKKKQKNGKKHQKKKVLKVRKSQRSRQKKTT
B1 was tested, and the “glycan array binding signal (z-score)” value (Fuc(a1-2)Gal(b1-3)GalNAc) was -0.29, the “glycan array binding signal (z-score)” value [1] was -0.193 and the “glycan array binding signal (z-score)” value [2] was -0.26. For the same binder, the “glycan array binding signal (z-score)” value [3] was -0.383, the “glycan array binding signal (z-score)” value [4] was -0.37 and the “glycan array binding signal (z-score)” value (Fuc(b1-3)GlcNAc) was -0.209. For the same binder, the “glycan array binding signal (z-score)” value (Gal(a1-3)Gal) was -0.114, the “glycan array binding signal (z-score)” value (Gal(b1-4)Glc6S) was 0.015 and the “glycan array binding signal (z-score)” value (Gal3S(b1-4)GlcNAc6S) was 2.28. For the same binder, the “glycan array binding signal (z-score)” value (Gal3S6S(b1-4)GlcNAc) was 2.35, the “glycan array binding signal (z-score)” value (Gal3S6S(b1-4)GlcNAc6S) was 5.28 and the “glycan array binding signal (z-score)” value (Gal6S(b1-4)Glc6S) was 2.35. For the same binder, the “glycan array binding signal (z-score)” value (GalNAc(a1-3)GalNAc) was 0.274, the “glycan array binding signal (z-score)” value (GalNAc(b1-4)GlcNAc) was -0.358 and the “glycan array binding signal (z-score)” value [5] was -0.037. The “glycan array binding signal (z-score)” value (Neu5Ac(a2-3)GalNAc) was -0.254 and the “glycan array binding signal (z-score)” value [6] was -0.288.

B2: MPA (Maclura pomifera) (protein)
chain: GVTFDDGAYTGIREINFEYNSETAIGGLRVTYDLNGMPFVAEDHKSFITGFKPVKISLEFPSEYIVEVSGYVGKVEGYTVIRSLTFKTNKQTYGPYGVTNGTPFSLPIENGLIVGFKGSIGYWLDYFSIYLSLNGPNGKSQSIIVGPWGDRVTN
In the case of B2, the “glycan array binding signal (z-score)” value (Fuc(a1-2)Gal(b1-3)GalNAc) is reported as 2.25, the “glycan array binding signal (z-score)” value (Fuc(a1-4)GlcNAc) is reported as -0.223 and the “glycan array binding signal (z-score)” value [7] is reported as -0.16. For the same binder, the “glycan array binding signal (z-score)” value [8] was -0.24, the “glycan array binding signal (z-score)” value [9] was -0.249 and the “glycan array binding signal (z-score)” value [10] was 5.97. For the same binder, the “glycan array binding signal (z-score)” value [11] was -0.161, the “glycan array binding signal (z-score)” value (Gal3S6S(b1-4)GlcNAc) was -0.233 and the “glycan array binding signal (z-score)” value (GalNAc(b1-3)GalNAc) was 6.31. For the same binder, the “glycan array binding signal (z-score)” value [12] was 5.63, the “glycan array binding signal (z-score)” value [13] was 3.46 and the “glycan array binding signal (z-score)” value (GlcNAc(b1-3)GalNAc) was 6.85. The “glycan array binding signal (z-score)” value [14] was -0.229, the “glycan array binding signal (z-score)” value [15] was -0.244 and the “glycan array binding signal (z-score)” value (Man(b1-4)GlcNAc) was -0.24. For the same binder, the “glycan array binding signal (z-score)” value [16] was -0.244.

B3: RNase 1 (Bos taurus), P61823 (protein)
chain: MALKSLVLLSLLVLVLLLVRVQPSLGKETAAAKFERQHMDSSTSAASSSNYCNQMMKSRNLTKDRCKPVNTFVHESLADVQAVCSQKNVACKNGQTNCYQSYSTMSITDCRETGSSKYPNCAYKTTQANKHIIVACEGNPYVPVHFDASV
For B3, the “glycan array binding signal (z-score)” value (Fuc(a1-2)Gal(b1-3)GalNAc) was -0.157, the “glycan array binding signal (z-score)” value [17] was 1.93 and the “glycan array binding signal (z-score)” value [18] was -0.225. For the same binder, the “glycan array binding signal (z-score)” value (Gal(a1-4)Gal(b1-4)Gal) was 7.93, the “glycan array binding signal (z-score)” value (Gal(a1-4)Gal(b1-4)GalNAc) was 8.87 and the “glycan array binding signal (z-score)” value [19] was 0.641. The “glycan array binding signal (z-score)” value (Gal(b1-4)Glc6S) was -0.14, the “glycan array binding signal (z-score)” value [10] was -0.22 and the “glycan array binding signal (z-score)” value (Gal6S(b1-4)Glc) was -0.073. For the same binder, the “glycan array binding signal (z-score)” value [20] was -0.153, the “glycan array binding signal (z-score)” value (Man(a1-3)[Man(a1-6)]Man) was -0.147 and the “glycan array binding signal (z-score)” value [21] was -0.195. The “glycan array binding signal (z-score)” value [22] was -0.22, the “glycan array binding signal (z-score)” value (Neu5Ac(a2-3)GalNAc) was -0.24 and the “glycan array binding signal (z-score)” value [23] was -0.201.
